Tau fluor cs: counter-screen for tau fibril formation inhibitors | Potency, µM (series often up to 57.7 µM), for the others: top-dose activity change, negative = decrease | tau K18 P301L Alexa594 fluorescence, heparin fibrillization | hit rate 0.93% among 280,000; note: potency is the fitted concentration of half-maximal effect; nearly all actives have a fitted effect of over 55% in size
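Human K18 P301L tau (15 uM unlabeled plus 0.24 uM Alexa 594-labeled, final) in 100 mM sodium acetate pH 7 was mixed with compound and 20 uM heparin and incubated 6 hr at 37 C.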
TR SRC2 fluor cs: Texas Red fluorescence interference in TRb-SRC2 counter-screen. TRb/SRC2 Texas Red total fluorescence interference. Potency, µM (highest dose often 106 µM), inactives show at the highest dose fluorescence change, negative = quenching. hit rate 0.29% among 280,000. AID 1479; active = well fitted curve in either direction with a large enough effect; inconclusive = small, poorly fitted or top-dose-only effect; note: potency is the fitted concentration of half-maximal effect
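Human TRβ ligand-binding domain (0.6 uM) and Texas Red SRC2 peptide (20 nM) in Tris buffer with 1 uM T3 and 5% DMSO were incubated with pinned compound for 5 hr at ambient temperature. Total fluorescence was computed as S + 2P (555/632 nm).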
TRb SRC2 PPI: inhibitors of human thyroid hormone receptor beta-SRC2 interaction | hit rate 0.065% among 280,000 | AID 1469 | TRbeta-SRC2 peptide binding, fluorescence polarization; receptor liganded with 1 µM T3 | Potency, µM (doses to about 106 µM), inactives show at the highest dose activity change, negative = inhibition, most hits filed as inhibitors | P10828;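 note: potency is the fitted concentration of half-maximal effect; plate controls were bound peptide for no effect and peptide without receptor for full effect; nearly all actives have a fitted effect of over 50% in size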
Target sequence (P10828 whole entry, looked up): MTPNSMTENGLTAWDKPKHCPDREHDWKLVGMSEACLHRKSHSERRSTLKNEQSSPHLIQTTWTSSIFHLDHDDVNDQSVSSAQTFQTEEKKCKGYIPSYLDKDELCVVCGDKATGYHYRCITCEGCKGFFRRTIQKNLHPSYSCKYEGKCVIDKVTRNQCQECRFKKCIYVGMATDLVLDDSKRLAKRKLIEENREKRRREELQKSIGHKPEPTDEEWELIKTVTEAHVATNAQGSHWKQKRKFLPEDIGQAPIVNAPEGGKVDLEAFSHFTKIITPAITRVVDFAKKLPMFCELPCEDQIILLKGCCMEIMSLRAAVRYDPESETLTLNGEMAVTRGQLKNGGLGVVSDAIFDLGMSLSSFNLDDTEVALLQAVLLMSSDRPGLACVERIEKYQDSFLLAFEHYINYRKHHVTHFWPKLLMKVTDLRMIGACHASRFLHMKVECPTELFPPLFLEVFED
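Fluorescence polarization of 20 nM Texas Red SRC2 peptide (20-aa NR interaction domain) bound to 0.6 uM human TRb ligand-binding domain, with 1 uM T3, after 5 hr at ambient temperature; inhibition seen as decreased polarization.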
Tau FP inhib: tau fibrillization inhibition (FP); K18 P301L tau heparin fibrillization, Alexa594 FP, 6 h; Potency, µM (highest dose often 57.7 µM), for inactives: top-dose activity, negative = inhibition, most hits filed as inhibitors; P10636; hit rate 0.39% among 280,000; note: potency is the fitted concentration of half-maximal effect; nearly all actives have a fitted effect of over 55% in size
Target sequence (P10636 561-689 P618L limits assumed): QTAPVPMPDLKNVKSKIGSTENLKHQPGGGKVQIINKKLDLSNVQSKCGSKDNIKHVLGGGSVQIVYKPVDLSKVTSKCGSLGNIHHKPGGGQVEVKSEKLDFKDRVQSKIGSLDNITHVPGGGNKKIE
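Human K18 P301L fragment (15 uM unlabeled plus 0.24 uM Alexa 594-labeled) in 100 mM sodium acetate pH 7 with compound, aggregation induced by 20 uM heparin for 6 hr at 37 C. ThT (30 uM) added for 1 hr, then Alexa 594 FP read.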
PNC assembly inh: perinucleolar compartment assembly inhibition; hit rate 3.1% among 140,000; PC3M PTB-GFP, PNC prevalence imaging, 16 h; hits give low values; activity change (PNC), negative = inhibition, % at 10 µM;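 active = readout at or below -70, meaning at least 70% loss of cells showing the perinucleolar compartment, a nuclear body marking cancer cells; inconclusive = readout between -30 and a set limit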;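 note: plate controls were DMSO wells for no effect and camptothecin positive control wells for full effect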
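Read-out is percentage of cells bearing a perinucleolar compartment, from automated 20x imaging of fixed, Hoechst-stained PC3M PTB-GFP cells. Cells were seeded 4 h, then exposed 16 h to compound (23 nl of library stock) in duplicate plates.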
Tau fibril ThT: blocks human tau fibril formation measured by thioflavin T | P10636 | Potency, µM (series often up to 57.4 µM), for the others: top-dose activity, negative = inhibition, hits mostly inhibitors | recombinant tau K18 P301L (four-repeat tau fragment), heparin-induced fibrillization, ThT fluorescence | hit rate 2.1% among 270,000 | AID 1460; note: potency is the fitted concentration of half-maximal effect; nearly all actives have a fitted effect of over 55% in size
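Tau K18 P301L fragment (15 uM unlabeled plus 0.24 uM Alexa 594-labeled) in 100 mM sodium acetate pH 7 with compound, fibrillization induced by 20 uM heparin for 6 hr at 37 C. Thioflavin T (30 uM) added, fluorescence read after 1 hr (ex 450, em 510 nm).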
Active calls of the source: *; ? = inconclusive; nt = no result given; [ ] = another dose, or the depositor's remark. Only some compounds are listed: those with a hit (about 4.6% of all), similar ones and a draw of the others. Unless noted, calls come from the whole dose curve; as a rule, active = well fitted curve in the direction sought with a large enough effect; inconclusive = small, poorly fitted or top-dose-only effect, or another doubt; inactive = no such curve, though single readings can be large; an effect the other way counts as inactive or inconclusive. Unless noted, % is set by controls: 0 for no effect and ±100 for the full control effect.

SMILES | Tau fluor cs | TR SRC2 fluor cs | TRb SRC2 PPI | Tau FP inhib | PNC assembly inh | Tau fibril ThT
Cc1ccc(OCCn2cc(C#N)c3ccccc32)cc1 | -25% | -1% | 2% | -9% | ? | -8%
CC(C)C1Nc2ccc(C(=O)O)cc2C2C=CCC21 (stereo not drawn) | 10% | -1% | 0% | 8% | nt | 9%
C/C(=N/NS(=O)(=O)c1ccccc1)c1ccc(Cl)cc1 | -8% | 0% | 4% | -2% | nt | -1%
Cc1cccc(NC(=O)N2CCC(c3nc4ccccc4o3)CC2)c1 | -2% | -2% | -2% | 5% | ? | -13%
O=C1CCCC/C1=C\Nc1ccc(O)cc1 | ? | ? | 45µM* | ? | -117* | 16µM*
COc1ccc2ccccc2c1/C=N/NC(=O)c1sc(N)c(C#N)c1C | ? | 2% | 6% | 8% | -4 | ?
CN1/C(=C/C=C(/C#N)C(N)=O)C(C)(C)c2ccccc21 | -1% | -2% | 1% | -1% | -85* | -11%
COc1cc([N+](=O)[O-])cc(/C=N\NC(=O)C2COc3ccccc3O2)c1O (stereo not drawn) | -26% | -5% | 1% | 0% | nt | 10µM*
O=C(Nc1ccc(-c2nnco2)cc1)c1ccccc1 | -1% | 0% | 7% | -4% | -21 | -9%
CS(=O)(=O)NCCNc1ccc(C(F)(F)F)cc1[N+](=O)[O-] | -2% | 0% | 1% | -3% | nt | -18%
O=C(COC(=O)c1ccc(Cl)c(S(=O)(=O)NCc2ccccc2)c1)NCC1CCCO1 (stereo not drawn) | -4% | 1% | -11% | 0% | nt | 3%
Cc1[nH]ccc(=O)c1OCc1c(F)cccc1Cl | 5% | -1% | -8% | -7% | nt | 3%
COc1cc(/C=N/NC(=O)C(Cc2c[nH]c3ccccc23)NC(=O)OCC(C)C)cc([N+](=O)[O-])c1OCc1ccccc1 (stereo not drawn) | ? | -1% | -2% | 16% | nt | -17%
O=C(Nc1ccccc1)c1cnc2ccccc2n1 | 3% | -5% | 4% | 3% | -114* | -9%
COc1ccccc1-c1c(NC(=O)C(C)C)n(C)c2ccccc2c1=O | -2% | -4% | 2% | -2% | nt | -7%
Cc1ccn2c(Nc3ccccc3)c(-c3c[nH]c4ccccc34)nc2c1 | 11µM*[quencher] | ? | 0% | ? | nt | ?
Cc1c(Br)c(=O)oc2c(Br)c(O)ccc12 | -2% | -2% | 7% | 2% | nt | -6%
Cc1nnc(N2CCc3ccccc3C2)[nH]c1=O | 2% | -3% | -6% | 4% | 17 | 2%
O=C(NC(=S)N1CCN(c2ccc(Cl)cc2[N+](=O)[O-])CC1)c1ccco1 | 11% | -1% | 5% | 8% | -81* | 15%
O=C(NNc1c2ccccc2nc2ccccc12)C(O)c1ccccc1 (stereo not drawn) | ? | -3% | -3% | 11% | nt | 14µM*
Cn1cc(SCC(=O)N2CCOCC2)c2ccccc21 | 2% | 1% | -18% | -8% | -108* | 3%
CCN(CC)S(=O)(=O)c1ccc(-c2nnc(SCC(=O)Nc3nc(C)cs3)o2)cc1 | -9% | 0% | -8% | -10% | -106* | -11%
COCCCNC(=S)NCCc1ccc(F)cc1 | -15% | -4% | -8% | -1% | nt | -8%
O=C(c1cccs1)N(c1cccc(Cl)c1)C1C=CS(=O)(=O)C1 (stereo not drawn) | -6% | 0% | 3% | 0% | nt | -5%
COc1cc2c(cc1OC)CN(c1ccc([N+](=O)[O-])cc1Cl)CC2 | ? | 1% | -1% | 0% | -3 | 7.1µM*
SMILES | Tau fluor cs | TR SRC2 fluor cs | TRb SRC2 PPI | Tau FP inhib | PNC assembly inh | Tau fibril ThT
CSc1nc(=O)c2c(n1C)NC(=O)CC2c1cc(F)cc(F)c1 (stereo not drawn) | -7% | -41% | -2% | -5% | nt | 0%
Nc1ccc(Cc2ccc(N)c(O)c2)cc1O | ? | -4% | -13% | ? | nt | 14µM*
Cc1ccc(C)c(NC(=O)c2cc(-c3ccccc3)nn2-c2ccccc2)c1 | -14% | 6% | 3% | 1% | ? | ?
Clc1ccc(-c2nc(N3CCCCC3)nc3ccccc23)cc1 | -1% | -10% | -3% | -1% | -100* | 0%
O=C(C1CCN(S(=O)(=O)c2cccc3cccnc23)CC1)N1CCN(c2ccccc2)CC1 | -12% | -4% | 1% | 6% | -26 | ?
O=c1oc2ccccc2cc1-c1nnc(Nc2ccc(Cl)cc2Cl)s1 | -8% | -13% | -1% | -7% | nt | -16%
COc1ccc(-c2[nH]c(-c3ccc(O)cc3)nc2-c2ccccc2)cc1 | 22µM*[quencher] | -4% | -8% | 7% | nt | ?
CCCCOc1ccc(/C=C2/Sc3ccccc3C2=O)cc1 | ? | 0% | -25% | 1% | 7 | 3.5µM*
CCOC(=O)c1sc2nc(C3CC3)cc(-c3ccc(OC)cc3)c2c1N | -19% | -3% | -1% | ? | ? | ?
CC(=O)Nc1sc(N)nc1-c1ccccc1 | -5% | 0% | 4% | -1% | -16 | -14%
CN(C)S(=O)(=O)c1ccc(NC(=O)/C=C/c2ccccc2Cl)cc1 | ? | ? | -1% | ? | 68 | 6%
CCc1ccc[n+](-c2[nH]c(=O)sc2/C=N/N=C(\[O-])CCn2c3ccccc3c3ccccc32)c1 | ? | -3% | -11% | 4% | nt | 16µM*
CC(=O)Nc1ccc(Nc2ccc3cc(S(=O)(=O)N4CCCCC4)ccc3n2)cc1 | 14µM*[quencher] | -6% | 4% | 14% | nt | ?
O=C(c1ccc([N+](=O)[O-])cc1)N1CCSC1c1ccc(Cl)cc1 (stereo not drawn) | -26% | -1% | 3% | -4% | ? | -16%
Cc1c(C(=O)c2no[n+]([O-])c2C(=O)c2cnn(C)c2C)cnn1C | -19% | 0% | -4% | ? | -24 | 14µM*
N#C/C(=C\c1ccccc1)c1nc(-c2cc3c(ccc4ccccc43)oc2=O)cs1 | -13% | 0.28µM*[quencher] | -29%[53 µM] | ? | nt | 2%
O=C(COc1ccccc1)OCc1csc(Nc2ccccc2)n1 | ? | -3%[53 µM] | 2%[53 µM] | 14% | ? | ?
